The text below walks through data of the supplement of paper PMC6555819.

What all share (assay): PBM binding z-score (relative to random genomic background probes); higher = stronger binding; sequences stand for … in GC…GCGATTGACAGCGTAGAATGAAGG
For assay [1], the system named is FXR:RXRa (NR concentration 270 nM, RXRa partner concentration 90 nM). In outline:
(§1)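 Binding z-scores take random background probes as their reference. They come from custom Agilent 4×180K protein-binding microarrays incubated 1 h with ligand-free nuclear receptor dimers, with antibodies against each partner (one per run) detecting binding. Scanned fluorescence was regression-normalized.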

The subject of assay [2] is LXRa:RXRa (NR concentration 270 nM, RXRa partner concentration 90 nM). In a few lines:
as §1

Assay [3] relates to LXRa homodimer (NR concentration 270 nM). In a few lines:
as §1

For assay [4], the system named is LXRb:RXRa (NR concentration 270 nM, RXRa partner concentration 90 nM). In outline: as §1
Assay [5] has as its system LXRb homodimer (NR concentration 270 nM). In outline:
as §1

The subject of assay [6] is PPARa:RXRa (NR concentration 270 nM, RXRa partner concentration 90 nM). In a few lines: as §1
For assay [7], the system named is PPARg:RXRa (NR concentration 180 nM, RXRa partner concentration 90 nM). In outline:
as §1

Assay [8] has as its system PPARg:RXRa 270nM:90nM, anti-RXR (NR concentration 270 nM, RXRa partner concentration 90 nM). In outline: as §1
The test system of assay [9] is PPARg:RXRa 30nM:10nM, anti-RXR (NR concentration 30 nM, RXRa partner concentration 10 nM). In outline:
as §1

The test system of assay [10] is PPARg:RXRa 90nM:30nM, anti-RXR (NR concentration 90 nM, RXRa partner concentration 30 nM). In outline:
as §1

In assay [11] the test system is PPARg:RXRa DBDmut IVT, anti-RXR (DBD mutation: RXRa K156A/R161A, NR concentration 270 nM, RXRa partner concentration 90 nM). In outline: as §1
Assay [12] concerns PPARg:RXRa IVT, anti-PPARg (NR concentration 270 nM, RXRa partner concentration 90 nM). In outline:
as §1

For assay [13], the system named is PPARg DBDmut:RXRa IVT, anti-PPARg (DBD mutation: PPARg1 K132A/R137A, NR concentration 270 nM, RXRa partner concentration 90 nM). In a few lines: as §1
Assay [14] has as its system PPARg DBDmut IVT, anti-PPARg (DBD mutation: PPARg1 K132A/R137A, NR concentration 270 nM). In outline:
as §1

The test system of assay [15] is PPARg homodimer (NR concentration 180 nM). In outline: as §1
Assay [16] deals with PXR:RXRa (NR concentration 270 nM, RXRa partner concentration 90 nM). In a few lines:
as §1

In assay [17] the test system is PXR homodimer (NR concentration 270 nM). In outline: as §1
Assay [18] relates to RARa:RXR (NR concentration 270 nM, RXRa partner concentration 90 nM). In a few lines:
as §1

The subject of assay [19] is RARa homodimer (NR concentration 270 nM). In outline:
as §1

Assay [20] deals with RARb:RXRa (NR concentration 270 nM, RXRa partner concentration 90 nM). In a few lines: as §1

For CGTGCTAGGTCATGGTCAGCTAATCTACAGTATG, the PBM binding z-score in assay [1] was 3.55; in [2], 2.46; in assay [3] it was 0.0428; in assay [4], 1.84; in [5], -0.338; in assay [6] it was 3.36. The PBM binding z-score in assay [7] worked out at 2.98; in assay [8], 2.8; in assay [9], 0.471; in assay [10] it was 2.11; in [11], 4.45; in assay [12], 4.25. Besides, the PBM binding z-score in assay [13] is 0.168; in assay [14] it was -0.51; in assay [15], 1.36; in assay [16], 1.5; in assay [17], -0.399; in assay [18], 2.51. Moreover, the PBM binding z-score in assay [19] is -0.32; in [20] it was 3.94.
For the sequence CCGACTGGTGCAAGGTTACCATAACGCACAGCCA, the PBM binding z-score in [1] was -0.035; in assay [2], 0.459; in [3] it was -0.262; in assay [4] it was 0.654; in assay [5], -1.22; in assay [6], 0.831. In addition, the PBM binding z-score was 0.89 in [7]; 0.462 in assay [8]; -0.236 in assay [9]; 0.039 in assay [10]; -0.528 in assay [11]; -0.0659 in [12]. The PBM binding z-score in assay [13] was -0.402; in [14], -0.928; in assay [15], 0.54; in assay [16], 0.357; in assay [17], -0.288; in assay [18], 0.554. Further, the PBM binding z-score in [19] amounted to 0.0426; in assay [20] it was 0.894.
Consider ACTTACGGGTAAACGAGGTTATAGCACGCGTATA, for which the PBM binding z-score was determined as 0.677 in [1]; 2.57 in assay [2]; 0.806 in assay [3]; 1.56 in assay [4]; 0.485 in assay [5]; 2.01 in assay [6]. Besides, the PBM binding z-score in [7] was 0.93; in assay [8], 0.752; in [9], 0.277; in [10], 0.238; in [11] it was 0.828; in assay [12] it was 1.16. In addition, the PBM binding z-score is -0.07 in assay [13]; 0.0677 in [14]; 0.611 in [15]; 1.65 in [16]; 0.138 in assay [17]; 2.32 in assay [18]. Also, the PBM binding z-score in assay [19] was 0.806; in [20], 0.846.
As to TGAATGAGGGTATAAGATCAGGGAACGTTGCAAA, the PBM binding z-score in [1] is 0.413; in assay [2] it was 0.344; in assay [3], -0.145; in assay [4], 0.00334; in assay [5], 0.501; in assay [6], 0.874. Also, the PBM binding z-score in assay [7] stood at 0.576; in assay [8], 1.23; in assay [9], 1.11; in assay [10], 0.839; in assay [11], 0.322; in assay [12] it was 0.573. Also, the PBM binding z-score in assay [13] turned out to be 0.938; in [14], 0.423; in assay [15], 0.497; in assay [16] it was 0.178; in assay [17], 0.202; in assay [18], 0.234. Also, the PBM binding z-score in assay [19] was -0.0465; in assay [20], 0.303.
Regarding GCAGACAGGTGAAACTCAGGTAACTCAGGGTGGC, the PBM binding z-score is 0.432 in assay [1]; 0.209 in assay [2]; -0.137 in assay [3]; -0.208 in [4]; -0.746 in [5]; 1.13 in [6]. The PBM binding z-score in [7] is 0.585; in [8], 0.196; in [9], -0.602; in assay [10] it was -0.156; in assay [11], 0.904; in assay [12], 0.656. Besides, the PBM binding z-score is -0.318 in assay [13]; -0.994 in assay [14]; -0.214 in [15]; 0.118 in assay [16]; -0.356 in assay [17]; 0.625 in [18]. Further, the PBM binding z-score in assay [19] was -0.536; in assay [20], 0.901.
With ATCGAAAGGTCGACGAGGTGAGGATACACCGTTT, the PBM binding z-score was 4.5 in assay [1]; 3.36 in assay [2]; 0.0188 in assay [3]; 2.44 in [4]; 0.655 in [5]; 4.27 in [6]. Also, the PBM binding z-score in assay [7] stood at 3.09; in [8], 3.46; in [9] it was 1.36; in assay [10], 2.36; in assay [11] it was 0.8; in assay [12], 2.39. The PBM binding z-score stood at 0.388 in [13]; 0.42 in [14]; 1.72 in assay [15]; 2.77 in [16]; 0.496 in [17]; 3.52 in assay [18]. The PBM binding z-score worked out at 0.262 in [19] and 3.98 in assay [20].
